Drawing on PubChem BioAssay (NCATS), this text covers Potency, outcome and activity change, negative = inhibition for ten compounds.

Assay [1] concerns Zika virus NS2B-NS3 protease. The experiment in a line: Primary screen GU AMC qHTS for Zika virus inhibitors (AID 1347154).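 Further: 0% = no-inhibitor control and -100% = no-enzyme control; nearly all actives have a fitted effect of over 70% in size.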 A digest of the protocol: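 Fluorogenic AMC-substrate cleavage by noncovalent NS2B-NS3 protease complex (25 nM, pH 8.0 Tris buffer with Tween 20) followed for 15 minutes at room temperature (~20% conversion). Percent inhibition from ex340/em450 signal change, fitted by 4-parameter Hill equation.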
(qHTS replaces the single test concentration by a dilution series.)

Assay [2] concerns the target Lysine-specific demethylase 5B (Homo sapiens) (UniProt Q9UGL1). The assay is described as follows: Optimization screen for KDM5B Histone Demethylases FDH coupled qHTS against the LOPAC library (AID 1347166). Further: 0% is about no effect. The essentials:
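KDM5BDeltaAP (200nM final) preincubated 10 min with compound, then 12.5uM H3K4Me3, 25uM a-ketoglutarate, ascorbate, Fe(II), NAD+ and FDH added; 50mM HEPES pH 7.5, 0.01% Tween-20. NADH fluorescence (340/450 nm) change over 30 min, room temperature.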

Assay [3] in a line: qHTS to identify inhibitors of the type 1 interferon - major histocompatibility complex class I in skeletal muscle: primary screen against the NCATS LOPAC collection (AID 1347405).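 Further: lytic HiBiT luminescence reporting HLA-B protein level; on the % scale 0 is the no-effect control and ±100 the full control effect.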 The essentials: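 Luminescence from HiBiT fused to endogenous HLA-B in CRISPR-engineered human myoblasts served as the read-out. Cells received 4.0 ng/ml IFN-beta plus compound (seven concentrations, 1:4.3 steps, highest 46 uM final) for 24 hrs before lytic detection.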

Assay [4] can be described thus: qHTS to identify inhibitors of the type 1 interferon - major histocompatibility complex class I in skeletal muscle: primary screen against the NCATS Pharmaceutical Collection (AID 1347407).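 Further: luminescence of HiBiT knocked into endogenous HLA-B as interferon-induced MHC class I level; on the % scale 0 is the no-effect control and ±100 the full control effect.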 A digest of the protocol:
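Compounds […] were added to CRISPR-engineered HLA-B-HiBiT C25cl48 human myoblasts with 4.0 ng/ml IFN-beta. After 24 hrs at 37 C, cells were lysed and HiBiT luminescence measured.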

Assay [5] can be described thus: qHTS for inhibitors of adenylyl cyclases using a fission yeast platform: a pilot screen against the NCATS LOPAC library (AID 1347410).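 Further: plate controls were DMSO vehicle for no effect and DPI positive control for full effect.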 A digest of the protocol:
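GFP from fbp1-GFP reporter, read by Acumen laser cytometry, indicates AC inhibition in fission yeast expressing AC9, GNAS and PDE4D2. Cells grown 18 h in the dark at 30C with compounds, final up to 57 uM.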

Assay [6] is described as follows: qHTS to identify inhibitors of the type 1 interferon - major histocompatibility complex class I in skeletal muscle: primary screen against the NCATS Mechanism Interrogation Plate v5.0 (MIPE) Libary (AID 1347411).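 Further: plate controls were vehicle for no effect and reference inhibitor for full effect; nearly all actives have a fitted effect of over 65% in size.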 A digest of the protocol: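 Luminescence from HiBiT-tagged endogenous HLA-B*08:01 served as the MHC class I read-out. CRISPR-engineered C25cl48 human myoblasts received 4.0 ng/ml IFN-beta plus compound for 24 hrs, with an 11-point, 1:3 series topping at 46 uM final.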

Assay [7] has as its target Protein phosphatase 1D (Homo sapiens) (UniProt O15297). The assay is described as follows: RapidFire Mass Spectrometry qHTS Assay for Modulators of WT P53-Induced Phosphatase 1 (WIP1) (AID 1347424).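 Further: amount of dephosphorylated VEPPL-S-QETFS peptide product formed by WIP1; series mostly up to about 63 µM; plate controls were DMSO wells for no effect and GSK830371 inhibitor control at 10 µM for full effect.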 A digest of the protocol:
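10 nM WIP1 + cpd, 1 h RT; + 2 uM VEPPL-pS-QETFS, 5 min RT; stop 0.5% formic acid; labelled product standard 1 uM; RapidFire MS. Buffer 50 mM Tris pH 7.5, 30 mM MgCl2, 1 mM TCEP.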

For assay [8] the target is unchanged. The assay is described as follows: Rhodamine-PBP qHTS Assay for Modulators of WT P53-Induced Phosphatase 1 (WIP1) (AID 1347425). Further: % of control where 0% means no effect. The essentials: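 5 nM WIP1 + 10 uM Rh-PBP, 50 mM Tris pH 7.5, 30 mM MgCl2, 1 mM TCEP, 0.1 mM EGTA, BSA; cpds pinned, 1 hr RT; + 10 uM phosphopeptide; fluorescence 1-min reads x 11 min; delta = f1 - f0.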
Assay [9] in a line: Validation qHTS assay for inhibitors of Activation Induced Cytidine Deaminase (AID): UDG Counterscreen signal (AID 1347427). Further: 0% is about no effect. The essentials: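 Counterscreen read of UDG activity (2 U/mL, 4/3x) in the FRET deamination format with AID (1 uM, 4/3x), DJC20/DJC23 substrates (250 nM, 4x), 4 h at room temperature. NaOH stop, fluorescence at 560 ex/665 em.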
The test system of assay [10] is Zika virus NS2B-NS3 protease (unlinked complex). The experiment in a line: Primary screen GU Rhodamine qHTS for Zika virus inhibitors: Unlinked NS2B-NS3 protease assay (AID 1347159). Further: nearly all actives have a fitted effect of over 60% in size. Further: potency means the concentration at half of the fitted maximal effect. The essentials: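 A qHTS format was used, with compound concentrations ranging up to 114 microM. Each compound was preincubated with 25 nM NS2B-NS3 protease, and the substrate was then added at 1.5 microM. Curves were fitted with a 4-parameter Hill model.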

Assay [11] has as its system Zika virus NS2B-NS3 protease (linked construct). The experiment in a line: Primary screen NINDS Rhodamine qHTS for Zika virus inhibitors (AID 1347160). Further: nearly all actives have a fitted effect of over 55% in size. A digest of the protocol: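 Kinetic fluorescence (Ex 480 nm, Em 540 nm) over 15 min with 1.5 microM Rhodamine110 peptide and 25 nM linked protease.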
For assay [12] the test system is unchanged. The experiment in a line: Confirmatory screen NINDS AMC qHTS for Zika virus inhibitors (AID 1347152). Further: potency means the concentration at half of the fitted maximal effect; nearly all actives have a fitted effect of over 70% in size. The essentials: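 IC50s from 4-parameter Hill fits of percent inhibition, based on AMC fluorescence gain (340/450 nm) over 15 min with 10 microM Bz-Nle-KRR-AMC. Enzyme: 1 nM linked NS2B-NS3 in Tris-HCl pH 8.0; 15-min compound preincubation.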
The subject of assay [13] is Zika virus NS2B-NS3 protease (linked). The experiment in a line: 384 well plate NINDS AMC confirmatory qHTS for Zika virus inhibitors (AID 1347163).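 Further: linked protease at 5 30 or 60 nM final depending on run; fluorescence of AMC released from Ac-VKTGKR-AMC peptide cleaved by the protease; top concentration of the series differs between compounds; 0% = no-inhibitor control and -100% = no-enzyme control; nearly all actives have a fitted effect of over 50% in size.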 A digest of the protocol:
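Linked NS2B-NS3 protease (final 5 nM, 30 nM or 60 nM) was preincubated with compounds (final up to 1 mM) for ~15 minutes. Ac-VKTGKR-AMC substrate (final 30 microM) then reacted for 25 minutes at room temperature in the dark. Fluorescence (ex 355/em 460 nm) was normalized to no-enzyme and no-inhibitor controls.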

The test system of assay [14] is Zika virus NS2B-NS3 protease (linked construct). The assay is described as follows: 384 well plate NINDS Rhodamine confirmatory qHTS for Zika virus inhibitors (AID 1347164). Further: potency means the concentration at half of the fitted maximal effect; nearly all actives have a fitted effect of over 65% in size. The following applies: rhodamine-110 peptide substrate fluorescence. The essentials: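 Fluorescence at 485/538 nm was measured 25 minutes after adding 10 microM Ac-LKRR-Rd substrate, in the dark at room temperature. The protease (5, 30 or 60 nM final) had been preincubated ~15 minutes with compound; aprotinin as control.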

The nature of assay [15]: Vero cells viability qHTS for Zika virus inhibitors (AID 1347167). Further: on the % scale 0 is the no-effect control and ±100 the full control effect. The essentials: (§1)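 Compounds were tested in concentration series on cells grown in DMEM containing 4% FBS. After 24 to 48 hours, cellular ATP was measured by luminescence with CellTiter Glo.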
Assay [16] can be described thus: HepG2 cells viability qHTS for Zika virus inhibitors (AID 1347168). Further: on the % scale 0 is the no-effect control and ±100 the full control effect. The essentials: as §1
The nature of assay [17]: Tertiary RLuc qRT-PCR qHTS assay for Zika virus inhibitors (AID 1347169). Further: top concentration of the series differs between compounds; on the % scale 0 is the no-effect control and ±100 the full control effect; nearly all actives have a fitted effect of over 55% in size. The essentials: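 Orthogonal cell-based readout: luminescence measured 1-1.5 hrs after adding live-cell Renilla substrate to Vero cells that had been infected with ZIKV-RLuc (MOI 1-2) post-compound, incubated 48-72 hrs at 37 degrees C.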
(In general: In qPCR the cycle at which signal appears reflects the starting amount.)

Structures are written as SMILES. Unmarked numbers belong to inactive results. Inconclusive results are not listed. Activity calls are given as the source filed them. The call rests on the fitted dose curve; in most records, active means well fitted curve in the direction sought with a large enough effect; inconclusive means small, poorly fitted or top-dose-only effect, or another doubt; inactive means no such curve, though single readings can be large; an effect the other way counts as inactive or inconclusive.

Chain of Protein phosphatase 1D (Homo sapiens) (O15297 whole entry, looked up): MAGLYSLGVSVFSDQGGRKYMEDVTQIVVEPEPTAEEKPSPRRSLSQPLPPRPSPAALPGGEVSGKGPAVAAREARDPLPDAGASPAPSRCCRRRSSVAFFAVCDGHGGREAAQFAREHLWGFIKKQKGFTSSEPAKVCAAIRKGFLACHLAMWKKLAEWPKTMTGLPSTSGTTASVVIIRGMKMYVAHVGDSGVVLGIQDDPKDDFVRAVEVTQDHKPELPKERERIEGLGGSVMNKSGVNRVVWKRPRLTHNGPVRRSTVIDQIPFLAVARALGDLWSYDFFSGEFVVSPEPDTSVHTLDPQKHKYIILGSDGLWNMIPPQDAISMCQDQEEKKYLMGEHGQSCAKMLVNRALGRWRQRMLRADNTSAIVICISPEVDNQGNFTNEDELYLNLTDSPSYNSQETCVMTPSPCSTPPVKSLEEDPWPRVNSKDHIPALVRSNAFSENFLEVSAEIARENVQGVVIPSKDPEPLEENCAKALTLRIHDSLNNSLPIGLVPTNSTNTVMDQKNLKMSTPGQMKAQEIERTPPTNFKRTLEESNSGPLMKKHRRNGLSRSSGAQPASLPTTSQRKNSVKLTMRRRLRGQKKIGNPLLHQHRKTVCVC
Chain of Lysine-specific demethylase 5B (Homo sapiens) (Q9UGL1 whole entry, looked up): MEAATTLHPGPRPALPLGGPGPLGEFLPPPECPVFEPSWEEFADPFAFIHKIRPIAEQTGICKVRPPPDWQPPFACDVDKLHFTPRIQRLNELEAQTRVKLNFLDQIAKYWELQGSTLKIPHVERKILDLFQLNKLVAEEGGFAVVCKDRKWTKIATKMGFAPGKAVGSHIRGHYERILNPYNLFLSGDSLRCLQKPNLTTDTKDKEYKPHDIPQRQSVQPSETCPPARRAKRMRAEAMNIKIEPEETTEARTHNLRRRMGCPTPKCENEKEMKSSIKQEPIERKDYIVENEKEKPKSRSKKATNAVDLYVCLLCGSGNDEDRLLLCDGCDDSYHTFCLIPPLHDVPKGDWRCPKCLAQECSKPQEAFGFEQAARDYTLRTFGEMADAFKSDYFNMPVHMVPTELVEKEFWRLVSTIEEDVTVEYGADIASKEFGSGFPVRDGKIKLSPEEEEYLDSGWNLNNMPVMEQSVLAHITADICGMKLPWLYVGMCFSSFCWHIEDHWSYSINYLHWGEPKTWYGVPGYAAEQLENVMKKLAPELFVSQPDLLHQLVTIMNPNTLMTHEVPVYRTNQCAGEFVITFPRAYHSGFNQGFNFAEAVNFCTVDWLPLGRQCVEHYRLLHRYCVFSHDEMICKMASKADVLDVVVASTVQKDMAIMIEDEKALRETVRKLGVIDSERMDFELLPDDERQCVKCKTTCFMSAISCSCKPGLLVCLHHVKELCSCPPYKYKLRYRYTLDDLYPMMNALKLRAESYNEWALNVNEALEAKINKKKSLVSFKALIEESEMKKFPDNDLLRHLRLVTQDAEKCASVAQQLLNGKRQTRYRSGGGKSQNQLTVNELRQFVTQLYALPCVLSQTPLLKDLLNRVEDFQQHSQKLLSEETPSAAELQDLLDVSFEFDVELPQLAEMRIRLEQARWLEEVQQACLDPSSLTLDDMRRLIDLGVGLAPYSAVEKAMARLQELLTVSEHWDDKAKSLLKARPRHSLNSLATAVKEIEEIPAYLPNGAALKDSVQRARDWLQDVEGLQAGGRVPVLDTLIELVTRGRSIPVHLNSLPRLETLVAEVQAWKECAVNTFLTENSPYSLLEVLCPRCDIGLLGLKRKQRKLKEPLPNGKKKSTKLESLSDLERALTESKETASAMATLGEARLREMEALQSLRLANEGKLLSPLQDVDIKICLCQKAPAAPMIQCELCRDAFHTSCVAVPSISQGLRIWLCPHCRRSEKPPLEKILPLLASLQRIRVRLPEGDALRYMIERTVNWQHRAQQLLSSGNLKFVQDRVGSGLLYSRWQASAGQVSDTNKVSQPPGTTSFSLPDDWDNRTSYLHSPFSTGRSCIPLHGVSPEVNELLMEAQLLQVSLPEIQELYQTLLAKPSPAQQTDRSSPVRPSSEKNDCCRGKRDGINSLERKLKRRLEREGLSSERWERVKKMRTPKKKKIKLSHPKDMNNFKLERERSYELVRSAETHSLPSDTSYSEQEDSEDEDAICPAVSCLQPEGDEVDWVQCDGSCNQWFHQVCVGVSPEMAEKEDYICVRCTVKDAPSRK

`NC(=O)c1ncn([C@@H]2O[C@H](CO)[C@@H](O)[C@H]2O)n1`: the Potency result in [1], in assay [3], in assay [4], in [6] and in assay [9] was “inactive” in each case. The compound was classed as inactive in assay [2], in assay [5], in assay [7] and in assay [8].
As to `CCCCN1CCCC[C@H]1C(=O)Nc1c(C)cccc1C`, the Potency entry in assay [1], in assay [10], in assay [11] and in assay [4] was “inactive” each time. In addition, the result in assay [7] and in [8] was inactive.
As to `CCOC(CN1CCN(CC(C)C(=O)c2ccccc2)CC1)c1ccccc1` (centres undefined), the Potency entry in [1], in assay [10], in [11] and in [4] was “inactive” each time. For the same compound, the outcome in [7] and in assay [8] was inactive.
Take `CNC(=O)Oc1ccc2c(c1)[C@]1(C)CCN(C)[C@@H]1N2C`: the Potency entry in assay [1], in [10], in assay [11], in assay [3], in [4] and in [9] was “inactive” throughout. Further, the compound was called inactive in assay [2], in assay [5], in [7] and in [8].
Consider `CC(C(O)c1ccc(O)cc1)N1CCC(Cc2ccccc2)CC1` (centres undefined), for which the Potency entry in assay [1], in assay [10], in assay [11], in assay [3], in [4] and in assay [9] was “inactive” each time. Besides, the outcome in [2], in assay [5], in assay [7] and in assay [8] was inactive.
With `Nc1ccc(S(=O)(=O)Nc2nccs2)cc1`, the Potency result in assay [1], in [11] and in assay [4] was “inactive” throughout. Moreover, the compound was classed as inactive in assay [7] and in assay [8].
As for `CC(C)(O)c1ccccc1CC[C@@H](SCC1(CC(=O)O)CC1)c1cccc(/C=C/c2ccc3ccc(Cl)cc3n2)c1`, the results for the Potency in assay [12], in [10] and in assay [14] were 27.1 µM (active), 3.16 µM (active) and 112 µM (active), respectively. Moreover, the Potency result in assay [13], in [15], in assay [17] and in assay [4] was “inactive” throughout. Moreover, the compound was classed as inactive in assay [16].
`COc1ccc(Cl)cc1C(=O)NCCc1ccc(S(=O)(=O)NC(=O)NC2CCCCC2)cc1`: the Potency entry in [1], in assay [11], in assay [3] and in assay [9] was “inactive” each time. For the same compound, the outcome in [2] and in [5] was inactive.
Consider `NC(N)=NCCC[C@H](N)C(=O)O`, for which the Potency entry in assay [1], in [3] and in assay [9] was “inactive” throughout. For the same compound, the compound was called inactive in assay [2] and in assay [5]. For the same compound, the activity change, negative = inhibition in assay [4] was -4.76% [at 3.83 µM]; in assay [7], -3.57% [at 6.17 µM]; in assay [8] it was -0.0772% [at 4.81 µM].
On to `Nc1nc2c(ncn2CCC(CO)CO)c(=O)[nH]1`, for which the Potency entry in assay [1], in assay [10], in assay [11] and in assay [4] was “inactive” throughout. Besides, the outcome in [7] and in assay [8] was inactive.
